Measurements taken from PubChem BioAssay (NCI).
This is part of a sample that, as a whole, favours compounds with a hit. Of some 83,000 tested, about 20% had one in any assay.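 Growth was measured after 48 h exposure to one concentration of compound in 96-well plates. Values under 10 count as active.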 Unmarked numbers belong to inactive results. Activity calls are given as the source filed them.

How the values were obtained:
Assay in all cases: NCI-60 one-dose screen, 48 h (100 = growth as untreated, 0 = no growth, -100 = all killed)
Details in all cases: 10 µM unless noted
SR leukemia = system: SR leukemia
OVCAR-8 ovarian = system: OVCAR-8 ovarian
OVCAR-5 ovarian = system: OVCAR-5 ovarian
OVCAR-4 ovarian = system: OVCAR-4 ovarian
SK-OV-3 ovarian = system: SK-OV-3 ovarian
IGROV1 ovarian = system: IGROV1 ovarian
OVCAR-3 ovarian = system: OVCAR-3 ovarian
HS 578T breast = system: HS 578T breast
NCI/ADR-RES ovarian = system: NCI/ADR-RES ovarian
T-47D breast = system: T-47D breast
MDA-MB-435 melanoma = system: MDA-MB-435 melanoma
SW-620 colon = system: SW-620 colon
MCF7 breast = system: MCF7 breast
HCT-116 colon = system: HCT-116 colon
HCC-2998 colon = system: HCC-2998 colon
KM12 colon = system: KM12 colon
BT-549 breast = system: BT-549 breast

| SMILES | growth (SR leukemia) | growth (OVCAR-8 ovarian) | growth (OVCAR-5 ovarian) | growth (OVCAR-4 ovarian) | growth (SK-OV-3 ovarian) | growth (IGROV1 ovarian) | growth (OVCAR-3 ovarian) | growth (HS 578T breast) | growth (NCI/ADR-RES ovarian) | growth (T-47D breast) | growth (MDA-MB-435 melanoma) | growth (SW-620 colon) | growth (MCF7 breast) [%] | growth (HCT-116 colon) | growth (HCC-2998 colon) | growth (KM12 colon) | growth (BT-549 breast) |
| --- | --- | --- | --- | --- | --- | --- | --- | --- | --- | --- | --- | --- | --- | --- | --- | --- | --- |
| COc1ccc(S(=O)(=O)NCCCNc2nccc(-n3ccc4cccnc43)n2)cc1 | 90.7% | 92.7% | 100% | 81.5% | 119% | 103% | 98.8% | 92.3% | 91.1% | 78.2% | 98.4% | 113% | 98.7 | 105% | 111% | 94.6% | – |
| O=S(=O)(NCCCNc1nccc(-n2ccc3cccnc32)n1)c1ccc(Br)cc1 | 112% | 103% | 107% | 99.3% | 113% | 108% | 112% | 103% | 101% | 95.6% | 107% | 110% | 110 | 105% | 121% | 98.3% | – |
| C=C1CCC2C(C)(CO)C(O)CCC2(C)C1CC(NCc1ccccc1)C1=CCOC1=O (configuration not stated) | 99.8% | 94% | 94.3% | 97.8% | 105% | 102% | 105% | 104% | 95.9% | 97.7% | 106% | 97.3% | – | 99.8% | 108% | 104% | – |
| C=C1CCC2C(C)(CO)C(O)CCC2(C)C1C/C=C1/C(=O)OCC1O/C=C/c1ccccc1 (configuration not stated) | 27.6% | 55.3% | 93.5% | 62.7% | 125% | 84.1% | 75.7% | 96.3% | 73.9% | 33.4% | 75.8% | 5.82% (active) | 32.6 | 58.5% | 101% | 74.8% | – |
| CCCCOc1ccc(/C=C2/SC(N3CCCC3)=NC2=O)cc1 | 91.1% | 99.7% | 90.1% | 80.6% | 96.9% | 95.1% | 106% | – | 90.8% | 65.9% | 95.6% | 99.9% | 107 | 92.2% | 109% | 99.5% | 90.9% |
| COc1ccc(-c2ccc(-c3ccc(-c4ccc(C(=N)N)cc4)s3)s2)cc1OC | 6.75% (active) | 101% | -12.2% (active) | -53.2% (active) | – | 15.7% | -64.9% (active) | 89.6% | 84% | 28.5% | 88.2% | -40.8% (active) | – | 27.5% | -68.6% (active) | -42.5% (active) | 98.3% |
| Cc1ccc(S(=O)(=O)NCCCNc2cc(-c3cn(C(C)(C)C)nc3-c3cccc(O)c3)ccn2)cc1 | 40.6% | 71.9% | 78.5% | 56% | 85.7% | 61.7% | 74.6% | 60% | 72.4% | 44.2% | 63.1% | 19.1% | 45.7 | 52.5% | 50.3% | 39.8% | – |
| Brc1cccc(-c2cc(-c3ccc4c(c3)OCCCO4)[nH]n2)c1 | 41.7% [25 µM] | 69.3% [25 µM] | 63% [25 µM] | 68.1% [25 µM] | 53.1% [25 µM] | 46.8% [25 µM] | 48.7% [25 µM] | 71.1% [25 µM] | 22.1% [25 µM] | 29.2% [25 µM] | -7% [25 µM] (active) | 31.8% [25 µM] | – | 51.4% [25 µM] | 75.6% [25 µM] | 20% [25 µM] | 72.8% [25 µM] |
| COc1cc(Nc2ncccc2C(=O)NCc2cn(Cc3cccc(Oc4ccccc4)c3)nn2)cc(OC)c1 | 25.3% | 53.9% | 83.2% | 70.6% | 41.9% | 58.5% | -2.42% (active) | – | 9.54% (active) | 50.3% | -15.3% (active) | 31.4% | 18.3 | 19.5% | 55% | 16.7% | 43.8% |
